# Experimental data reported in PubChem BioAssay AID1159580 (chemical genetic matrix, 2015).
# The campaign covered roughly 5,500 compounds. About 2,000 (36%) were called active. Not shown: some 18% with an inconclusive outcome. The list shows a part of the results. A number with no mark means an inactive call. No stated cut-off is given here; in the data, active means normalized growth mostly below about 0.91 (no sharp cut-off); inconclusive means no clear call, values can overlap the other calls; inactive means mostly above about 0.92.
# Assay: chemical genetic growth profiling, strain panel (AID 1159580);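 further: tested at 20 µM; growth read once vehicle control cultures reached saturation at 30 °C; 1 = growth at the plate median or of vehicle wells; lower values mean less growth of the strain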
# Conditions: S. cerevisiae deletion strains, growth OD
# [1] = locus YAR019C, strain CDC15, active compounds read low
# [2] = locus YBL105C, strain PKC1, active compounds read low
# [3] = locus YBR135W, strain CKS1, active compounds read low
# [4] = locus YBR136W, strain MEC1, active compounds read low
# [5] = locus YBR160W, strain CDC28, active compounds read low
# [6] = locus YDL017W, strain CDC7, active compounds read low
# [7] = locus YDL028C, strain MPS1, active compounds read low
# [8] = locus YDL101C, strain DUN1, active compounds read low
# [9] = locus YDL108W, strain KIN28, active compounds read low
# [10] = locus YDL132W, strain cdc53, active compounds read low
# [11] = locus YDL214C, strain PRR2, active compounds read low
# [12] = locus YDR052C, strain DBF4, active compounds read low
# [13] = locus YDR054C, strain cdc34, active compounds read low
# [14] = locus YDR226W, strain ADK1, active compounds read low
# [15] = locus YDR477W, strain SNF1, active compounds read low
# [16] = locus YER123W, strain YCK3, active compounds read low
# [17] = locus YER133W, strain GLC7, active compounds read low
# [18] = locus YFL009W, strain cdc4, active compounds read low
# [19] = locus YFL029C, strain CAK1, active compounds read low
# [20] = locus YFR003C, strain YPI1, active compounds read low
# [21] = locus YFR019W, strain FAB1, active compounds read low
# [22] = locus YFR028C, strain CDC14, active compounds read low
# [23] = locus YGR040W, strain KSS1, active compounds read low
# [24] = locus YGR052W, strain FMP48, active compounds read low
# [25] = locus YGR092W, strain DBF2, active compounds read low
# [26] = locus YHR030C, strain SLT2, active compounds read low
# [27] = locus YHR079C, strain IRE1, active compounds read low
# [28] = locus YHR082C, strain KSP1, active compounds read low
# [29] = locus YHR205W, strain SCH9, active compounds read low
# [30] = locus YIL147C, strain SLN1, active compounds read low
# [31] = locus YJL095W, strain BCK1, active compounds read low
# [32] = locus YJL128C, strain PBS2, active compounds read low
# [33] = locus YJL157C, strain FAR1, active compounds read low
# [34] = locus YJR016C, strain ILV3, active compounds read low
# [35] = locus YJR066W, strain TOR1 (second series), active compounds read low
# [36] = locus YJR066W, strain TOR1, active compounds read low
# [37] = locus YKL048C, strain ELM1, active compounds read low
# [38] = locus YKL067W, strain YNK1, active compounds read low
# [39] = locus YKL101W, strain HSL1, active compounds read low
# [40] = locus YKL193C, strain SDS22, active compounds read low
# [41] = locus YKL203C, strain TOR2, active compounds read low
# [42] = locus YLR113W, strain HOG1, active compounds read low
# [43] = locus YLR133W, strain CKI1, active compounds read low
# [44] = locus YLR403W, strain SFP1, active compounds read low
# [45] = locus YML070W, strain DAK1, active compounds read low
# [46] = locus YMR001C, strain CDC5, active compounds read low
# [47] = locus YMR205C, strain PFK2 (second series), active compounds read low
# [48] = locus YMR277W, strain FCP1, active compounds read low
# [49] = locus YNL006W, strain LST8, active compounds read low
# [50] = locus YNL020C, strain ARK1, active compounds read low
# [51] = locus YNL161W, strain CBK1, active compounds read low
# [52] = locus YNL183C, strain NPR1, active compounds read low
# [53] = locus YNL207W, strain RIO2, active compounds read low
# [54] = locus YNL222W, strain SSU72, active compounds read low
# [55] = locus YNL307C, strain MCK1 (second series), active compounds read low
# [56] = locus YOL078W, strain AVO1, active compounds read low
# [57] = locus YOL136C, strain PFK27, active compounds read low
# [58] = locus YOR061W, strain CKA2, active compounds read low
# [59] = locus YOR119C, strain RIO1, active compounds read low
# [60] = locus YOR231W, strain MKK1, active compounds read low
# [61] = locus YOR329C, strain SCD5, active compounds read low
# [62] = locus YPL031C, strain PHO85, active compounds read low
# [63] = locus YPL153C, strain RAD53, active compounds read low
# [64] = locus YPL204W, strain HRR25, active compounds read low
# [65] = locus YPL209C, strain IPL1, active compounds read low
# [66] = locus YPL256C, strain CLN2, active compounds read low
# [67] = locus YPR025C, strain CCL1, active compounds read low
# [68] = locus YPR106W, strain ISR1, active compounds read low
# [69] = locus YPR111W, strain DBF20, active compounds read low
# [70] = strain NNK1, active compounds read low
# [71] = strain TSCII, active compounds read low
structure (smiles),measurement,setting,value
Cc1ccc(C(=O)O/N=C(/N)CSc2ncccc2C(F)(F)F)cc1,normalized growth,[1],1
same,normalized growth,[2],1.01
same,normalized growth,[3],1
same,normalized growth,[4],1.01
same,normalized growth,[5],1
same,normalized growth,[6],1.01
same,normalized growth,[7],0.989
same,normalized growth,[8],1
same,normalized growth,[9],1
same,normalized growth,[10],1.01
same,normalized growth,[11],0.991
same,normalized growth,[12],1.01
same,normalized growth,[13],1.01
same,normalized growth,[14],1.02
same,normalized growth,[15],0.994
same,normalized growth,[16],0.995
same,normalized growth,[17],0.976
same,normalized growth,[18],0.994
same,normalized growth,[19],1
same,normalized growth,[20],1
same,normalized growth,[21],0.955
same,normalized growth,[22],1.01
same,normalized growth,[23],0.998
same,normalized growth,[24],1.02
same,normalized growth,[25],1
same,normalized growth,[26],0.982
same,normalized growth,[27],0.793
same,normalized growth,[28],1.19
same,normalized growth,[29],0.988
same,normalized growth,[30],1.01
same,normalized growth,[31],0.887
same,normalized growth,[32],0.988
same,normalized growth,[33],0.997
same,normalized growth,[34],1.01
same,normalized growth,[35],0.975
same,normalized growth,[36],1.16
same,normalized growth,[37],0.991
same,normalized growth,[38],0.996
same,normalized growth,[39],1
same,normalized growth,[40],1.01
same,normalized growth,[41],1.07
same,normalized growth,[42],0.828 (active)
same,normalized growth,[43],1
same,normalized growth,[44],0.976
same,normalized growth,[45],0.988
same,normalized growth,[46],1.01
same,normalized growth,[47],0.993
same,normalized growth,[48],1.01
same,normalized growth,[49],1.01
same,normalized growth,[50],1
same,normalized growth,[51],1.01
same,normalized growth,[52],0.951
same,normalized growth,[53],1.02
same,normalized growth,[54],1
same,normalized growth,[55],1.01
same,normalized growth,[56],1
same,normalized growth,[57],0.994
same,normalized growth,[58],0.982
same,normalized growth,[59],1.02
same,normalized growth,[60],0.821
same,normalized growth,[61],1.01
same,normalized growth,[62],1
same,normalized growth,[63],0.984
same,normalized growth,[64],0.994
same,normalized growth,[65],1.01
same,normalized growth,[66],0.884
same,normalized growth,[67],1
same,normalized growth,[68],1.01
same,normalized growth,[69],1
same,normalized growth,[70],1.02
same,normalized growth,[71],1.01
Cc1cc(C(=O)O/N=C(/N)CSc2ncccc2C(F)(F)F)no1,normalized growth,[1],0.997
same,normalized growth,[2],0.993
same,normalized growth,[3],0.994
same,normalized growth,[4],0.992
same,normalized growth,[5],0.988
same,normalized growth,[6],0.995
same,normalized growth,[7],0.993
same,normalized growth,[8],1.01
same,normalized growth,[9],0.996
same,normalized growth,[10],0.99
same,normalized growth,[11],0.999
same,normalized growth,[12],0.998
same,normalized growth,[13],0.989
same,normalized growth,[14],0.991
same,normalized growth,[15],1
same,normalized growth,[16],1.01
same,normalized growth,[17],1.01
same,normalized growth,[18],0.999
same,normalized growth,[19],0.998
same,normalized growth,[20],0.993
same,normalized growth,[21],1
same,normalized growth,[22],0.994
same,normalized growth,[23],1.02
same,normalized growth,[24],0.995
same,normalized growth,[25],1.02
same,normalized growth,[26],0.957
same,normalized growth,[27],0.772
same,normalized growth,[28],1.17
same,normalized growth,[29],1
same,normalized growth,[30],0.991
same,normalized growth,[31],0.841
same,normalized growth,[32],0.983
same,normalized growth,[33],1.01
same,normalized growth,[34],0.997
same,normalized growth,[35],1
same,normalized growth,[36],1.14
same,normalized growth,[37],1.01
same,normalized growth,[38],0.993
same,normalized growth,[39],1
same,normalized growth,[40],0.989
same,normalized growth,[41],1.08
same,normalized growth,[42],0.789 (active)
same,normalized growth,[43],1.01
same,normalized growth,[44],1.02
same,normalized growth,[45],0.995
same,normalized growth,[46],0.997
same,normalized growth,[47],1.02
same,normalized growth,[48],0.994
same,normalized growth,[49],0.999
same,normalized growth,[50],1.01
same,normalized growth,[51],0.996
same,normalized growth,[52],0.933
same,normalized growth,[53],0.997
same,normalized growth,[54],0.978
same,normalized growth,[55],1.01
same,normalized growth,[56],0.998
same,normalized growth,[57],1.01
same,normalized growth,[58],1.02
same,normalized growth,[59],1.04
same,normalized growth,[60],0.792
same,normalized growth,[61],0.995
same,normalized growth,[62],1
same,normalized growth,[63],0.997
same,normalized growth,[64],1.01
same,normalized growth,[65],0.992
same,normalized growth,[66],0.824 (active)
same,normalized growth,[67],0.999
same,normalized growth,[68],0.997
same,normalized growth,[69],0.993
same,normalized growth,[70],1.01
same,normalized growth,[71],0.99
